According to PubChem BioAssay (NCATS):
Inconclusive results are not listed. The source made the active and inactive calls. Calls follow the shape of the dose curve; as a rule, active = well fitted inhibition curve with a large enough effect; inconclusive = small, poorly fitted or top-dose-only effect; inactive = no such curve, though single readings can be large or run the other way.

target: Cytochrome P450 3A4 (Homo sapiens) (UniProt P08684); assay: qHTS Assay for Inhibitors and Substrates of Cytochrome P450 3A4 (AID 884); conditions: recombinant CYP3A4, Luciferin-PPXE luminescence; series mostly up to 57.1 µM; also: nearly all actives have a fitted effect of over 50% in size
Protocol: NIH Molecular Libraries Screening Centers Network [MLSCN]
NIH Chemical Genomics Center [NCGC]
The P450 gene superfamily is involved in the metabolism and clearance of xenobiotics. This assay used human CYP3A4 to measure the dealkylation of luciferin-6' phenylpiperazinylyl (Luciferin-PPXE; […]) to luciferin. The luciferin is then measured by luminescence after the addition of a luciferase detection reagent. Luciferin-PPXE concentration in the assay was equal to its KM for CYP3A4. Inhibitors and some substrates limit the production of luciferin, and decrease measured luminescence.
NCGC Assay Protocol Summary:
Two uL of enzyme and substrate mix (final concentrations: 20nM CYP3A4, 25uM Luciferin-PPXE, 200mM KPO4) were dispensed into a white, solid bottom 1536-well microtiter plate. 23nL of compound was transferred by a pin tool. The plate was incubated at RT for 10 min. Two uL of an NADPH regeneration solution (Promega supplied reagent) was dispensed and the reaction was allowed to continue for 60 min at RT. Then the reaction was stopped by reconstituted luciferin detection buffer. After another 20 min of incubation the plate was read on the ViewLux (Perkin Elmer) at 60 sec exposure and 2x2 binning. This protocol was carried out with Promega-Glo reagents and further information can be found at http://www.promega.com/tbs/tb325/tb325.pdf. Data were normalized to the to AC100 inhibition (57 uM ketoconazole).
Keywords: P450, CYP3A4, Luciferase, MLSMR, MLSCN, NIH Roadmap, qHTS, NCGC
Potency is read from the fitted curve at half-maximal effect.

Sequence of Cytochrome P450 3A4 (Homo sapiens) (P08684 whole entry, looked up): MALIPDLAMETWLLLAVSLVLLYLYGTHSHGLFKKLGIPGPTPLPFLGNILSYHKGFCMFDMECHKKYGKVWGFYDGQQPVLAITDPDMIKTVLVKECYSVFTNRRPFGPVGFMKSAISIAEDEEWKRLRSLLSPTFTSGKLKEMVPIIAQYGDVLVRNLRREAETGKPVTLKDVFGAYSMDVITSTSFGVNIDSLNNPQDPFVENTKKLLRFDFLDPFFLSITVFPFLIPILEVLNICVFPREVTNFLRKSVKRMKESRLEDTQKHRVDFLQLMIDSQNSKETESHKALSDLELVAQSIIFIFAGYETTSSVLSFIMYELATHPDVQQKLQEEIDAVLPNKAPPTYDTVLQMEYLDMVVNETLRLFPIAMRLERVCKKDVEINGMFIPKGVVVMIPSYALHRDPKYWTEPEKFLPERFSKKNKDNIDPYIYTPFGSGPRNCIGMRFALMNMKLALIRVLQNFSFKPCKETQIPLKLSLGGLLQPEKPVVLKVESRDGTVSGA

Potency, active:
CC1(C)S[C@@H]2[C@H](NC(=O)[C@@H](N)c3ccccc3)C(=O)N2[C@H]1C(=O)O[C@H]1OC(=O)c2ccccc21 1.58 µM
COc1ccc([C@@H]2CC(=O)c3c(O)cc(O)cc3O2)cc1O 15.8 µM
COc1ccc(/C=C/C(=O)c2ccc(O)cc2O)cc1OC 1.26 µM
CC1CC[C@@]23CCC4(C)[C@@]5(C)CCC6C(C)(C)C(O)CC[C@@]6(C)C5C=C[C@@]4(OC2=O)C3C1C (stereo not given in full) 5.01 µM
Nc1nc2c(nc(Sc3ccc(Cl)cc3)n2C2OC(CO)C(O)C2O)c(=O)[nH]1 (stereo not given) 15.8 µM
CC[C@@H]1OC(=O)[C@@H](C)[C@H](O[C@H]2C[C@@](C)(OC)[C@@H](O)[C@H](C)O2)C(C)[C@H](O[C@H]2O[C@@H](C)C[C@@H](N(C)C)[C@@H]2O)[C@@](C)(O)C[C@H](C)C(=O)[C@@H](C)[C@H](O)[C@@]1(C)O (stereo not given in full) 15.8 µM
CCOC(=O)CCC(=O)O[C@H]1C(O[C@@H]2C(C)[C@H](O[C@H]3C[C@@](C)(OC)C(O)C(C)O3)C(C)C(=O)OC(CC)[C@@](C)(O)C(O)[C@H](C)C(=O)C(C)C[C@]2(C)O)OC(C)CC1N(C)C (stereo not given in full) 20 µM
C=C1CCC(OC(C)=O)/C(C)=C/CC2[C@H]1CC2(C)C (stereo not given in full) 31.6 µM
COc1cc(C2c3cc4c(cc3C(O[C@@H]3OC5COC(c6cccs6)OC5C(O)C3O)C3COC(=O)C23)OCO4)cc(OC)c1O (stereo not given in full) 6.31 µM
COc1ccc(C2CC(=O)c3c(O)cc(O)cc3O2)cc1O (stereo not given) 15.8 µM

Potency, inactive:
CC1=C(CCC(=O)O)c2cc3nc(cc4[nH]c(cc5[nH]c(cc1n2)c(C)c5C(C)O)c(C)c4C(C)O)C(C)=C3CCC(=O)O (stereo not given)
CCOC(=O)C(CCc1ccccc1)NC(C)C(=O)N1CCCC1C(=O)O (stereo not given)
COc1cc2ccc(=O)oc2c(O)c1O
Nc1nc2c([nH]c(=O)n2C2OC(CO)C(O)C2O)c(=O)[nH]1 (stereo not given)
CC(=O)OC1CC[C@@]2(C)C3=CC(=O)[C@]4(C)C(CC5OC6(OCC(C)CC6Br)C(C)C54)C3CC[C@H]2C1 (stereo not given in full)
Cn1c(=O)[nH]c2nc[nH]c2c1=O
C[N+]1(C)CC(O)[C@H](C(=O)[O-])C1 (stereo not given in full)
CC(=O)NC(CCC(=O)O)C(=O)O (stereo not given)
NC(=O)c1ccc[n+]([C@@H]2O[C@H](COP(=O)([O-])OP(=O)(O)OC[C@H]3O[C@@H](n4cnc5c(N)ncnc54)[C@@H](O)[C@@H]3O)[C@@H](O)[C@@H]2O)c1
O=c1[nH]c(=O)n([C@@H]2O[C@H](CO)[C@@H](O)[C@H]2O)cc1F
CC1CC[C@@]2(OC1)OC1CC3C4CC[C@@H]5CC(O)CC[C@@]5(C)C4CC[C@]3(C)C1C2C (stereo not given in full)
CNC1C(OC2C(O[C@@H]3C(O)C(O)[C@@H](N=C(N)N)C(O)C3N=C(N)N)OC(C)[C@@]2(O)CO)OC(CO)C(O)C1O (stereo not given in full)
CC12CCC3c4ccc(OCc5ccccc5)cc4CCC3C1CC(O)C2O (stereo not given)
COc1ccc(C2CC(=O)c3c(O)cc(OC4OC(COC5OC(C)C(O)C(O)C5O)C(O)C(O)C4O)cc3O2)cc1O (stereo not given)
CC1(C)OC2C[C@](O)(C(N)=O)C[C@H](O)[C@H]2O1 (stereo not given in full)
CC(=O)C1CCC2C3CC=C4CC(O)CC[C@@]4(C)C3CC[C@]12C (stereo not given in full)
CC(=O)Oc1ccc2c(c1)CCC1C2CC[C@]2(C)C(=O)CCC12 (stereo not given in full)
CC(C)CCCC(C)C1CCC2C3CC=C4CC(O)CCC4(C)C3CCC12C (stereo not given)
O=c1oc2ccccc2cc1O
Oc1cc(O)c2c(c1)OC(c1cc(O)c(O)c(O)c1)C(O)C2 (stereo not given)
COC(=O)CCCC[C@@H]1SC[C@@H]2NC(=O)N[C@@H]21
COc1ccc(-c2cc(=O)c3c(O)cc(O[C@H]4OC(COC5OC(C)C(O)C(O)[C@H]5O)C(O)C(O)C4O)cc3o2)cc1O (stereo not given in full)
CC(C)C(N)C(=O)NC(Cc1c[nH]c2ccccc12)C(=O)O (stereo not given)
Nc1nc(Cl)c2ncn(C3OC(CO)C(O)C3O)c2n1 (stereo not given)
Cc1cc2ccc(=O)oc2cc1OC[C@@H](O)C(C)(C)O
O=c1[nH]c(=O)n(C2CC(O)C(CO)O2)cc1C(F)(F)F (stereo not given)
Nc1nc2c(ncn2C2OC(CO)CC2O)c(=O)[nH]1 (stereo not given)
CC(C)C1=CC2=CC[C@@H]3[C@@](C)(C(=O)O)CCC[C@]3(C)C2CC1 (stereo not given in full)
CC(C1OC(C)(C)C(O)C1O)C1CC[C@@]2(C)C3=CCC4C(C)(C)C(=O)CC[C@]4(C)C3CC[C@@]12C (stereo not given in full)
O=c1cc(-c2ccccc2O)oc2cc(O)ccc12
